Most compounds without a hit are left out; they make up all but 12% or so of the library.
Lassa entry inh – blocks Lassa virus binding to or entry into cells; Lassa virus pseudotype entry inhibition, cell reporter; Potency, µM (doses to about 37.9 µM), without a hit: at the top dose activity change, negative = inhibition, usual class: inhibitors; 1.2% of 300,000 active; calls by dose curve; tested in HEK293 cells; note: potency is the fitted concentration of half-maximal effect; % is set by controls: 0 for no effect and ±100 for the full control effect; nearly all actives have a fitted effect of over 50% in size
Shiga inhibitor – inhibitors of Shiga toxin in Vero cells; Vero cells, Shiga toxin protein synthesis inhibition reporter; inhibition, % at 38.7 µM; 9.2% of 290,000 active; in the data active = inhibition mostly above about 28%, no sharp cut-off; inactive = mostly below about 43%; note: 0% is about no effect
Marburg entry inh – inhibitors of Marburg virus binding or cell entry. Potency, µM (doses to about 37.8 µM), for inactives: at the highest dose activity change, negative = inhibition, usual class: inhibitors. 1.8% of 300,000 active. Marburg virus pseudotyped entry inhibition, cell reporter. AID 540276; calls by dose curve; tested in HEK293 cells; note: potency is the fitted concentration of half-maximal effect; % is set by controls: 0 for no effect and ±100 for the full control effect
CHX counter – counter-screen for Shiga toxin inhibitors: cycloheximide protein synthesis inhibition. 12% of 300,000 active. cell reporter, cycloheximide protein synthesis inhibition counterscreen. max response, %; in the data active = max response mostly above about 13%, no sharp cut-off; inactive = mostly below about 14%; note: read at 38.3 µM for the half of the compounds with a filed dose; 0% is about no effect
Numbers without * were called inactive; [ ] = remark or other dose.

How did O=C(CSc1ccc(-c2ccco2)nn1)c1ccccc1 do in these assays?
Lassa entry inh: 17%; Shiga inhibitor: 32*; Marburg entry inh: 5%; CHX counter: 24*

Results for O=C(Nc1ccccc1C(=O)Nc1ccc(F)cc1)c1ccco1 ?
Lassa entry inh: inconclusive; Shiga inhibitor: 40; Marburg entry inh: 27%[46.1 µM]; CHX counter: 11

Results for CCCc1cc(=O)oc2cc(C)cc(OC(C)C(=O)NCc3ccncc3)c12 (stereo not given) ?
Shiga inhibitor: 11; CHX counter: -4

What do the screens show for `O=C(CNCc1ccccc1)NC1C2CC3CC(C2)CC1C3` (stereo not given)?
Lassa entry inh: 25%; Marburg entry inh: 14%; CHX counter: 14*

Results for Cc1ccc(C=CC2=C[C@]3(C)C[C@]2(C)[C@H](c2ccc(C)cc2)CC3=O)cc1 ?
Marburg entry inh: -4%[14.2 µM]

How did O=C(N/C(=C\c1ccc(Br)cc1)C(=O)N1CCCC1)c1ccccc1F do in these assays?
Lassa entry inh: inconclusive; Shiga inhibitor: 14; Marburg entry inh: inconclusive; CHX counter: -1

Results for C=C1c2cccc(C(F)(F)F)c2O[C@H](C(=O)OCC)[C@@H]1CCCCCC ?
Shiga inhibitor: inactive; CHX counter: 12

What do the screens show for `C=CC[n+]1c(C)csc1Nc1cccc(Br)c1`?
Lassa entry inh: 4%[46.1 µM]; Shiga inhibitor: 31; Marburg entry inh: -1%[46.1 µM]; CHX counter: 17

How did Cc1sc(NC(=O)c2ccco2)c(C(c2ccc(F)cc2)N2CCN(C)CC2)c1C (stereo not given) do in these assays?
Lassa entry inh: inconclusive; Shiga inhibitor: 32; Marburg entry inh: 6.3µM*; CHX counter: 14

What do the screens show for `O=C(Nc1ccc(Cl)c(Cl)c1)Nc1ccccc1O`?
Shiga inhibitor: 91*; CHX counter: 57*

Results for CCOC(=O)c1cc2c(=O)n3ccccc3nc2n(CC2CCCO2)c1=NC(=O)c1ccc(F)cc1 (stereo not given) ?
Lassa entry inh: 16%[46.1 µM]; Marburg entry inh: -24%[46.1 µM]

What do the screens show for `O=C(COc1ccc2ccccc2c1)NC1=NCCS1`?
Lassa entry inh: -15%; Shiga inhibitor: 107*; Marburg entry inh: 3%; CHX counter: 43*

Results for O=C(CN(Cc1ccco1)S(=O)(=O)c1ccccc1)N/N=C/c1cccc(O)c1 ?
Lassa entry inh: -10%; Shiga inhibitor: 48*; Marburg entry inh: 10%[46.1 µM]; CHX counter: -3

How did O=C(COC(=O)/C=C/c1ccccc1[N+](=O)[O-])NC(=O)NC1CCCC1 do in these assays?
Lassa entry inh: 10%; Marburg entry inh: inconclusive

How did Fc1ccccc1CNC1CN2CCC1CC2 (stereo not given) do in these assays?
Shiga inhibitor: -10; Marburg entry inh: 1%[46.1 µM]; CHX counter: -4

Results for Cc1cc(-c2cc(C(=O)NCc3ccccc3)on2)nc(NC2CCCC2)n1 ?
Shiga inhibitor: -6; CHX counter: -1

How did CCCOc1ccc(S(=O)(=O)N2CCCC2)cc1[N+](=O)[O-] do in these assays?
Shiga inhibitor: 16; CHX counter: 3

What do the screens show for `Cc1ccc(SCCC(=O)N2CCC(C)CC2)cc1`?
Lassa entry inh: inconclusive; Shiga inhibitor: 73*; Marburg entry inh: 2%; CHX counter: 34*

What do the screens show for `CN(Cc1ccc(OC(F)F)cc1)C(=O)c1ccc2c(=O)n3c(nc2c1)CCC3`?
Lassa entry inh: -1%; Marburg entry inh: -17%[46.1 µM]

Results for O=C(N/N=C/c1ccco1)c1ccccc1OCc1ccc(Br)cc1 ?
Lassa entry inh: 8%; Shiga inhibitor: 118*; Marburg entry inh: inconclusive; CHX counter: 33*

What do the screens show for `CCc1cc2c3c(c1)C1(C(=O)N3C(C)(C)CC2C)C(C#N)=C(N)N2C(=C1C#N)Nc1ccccc12` (stereo not given)?
Lassa entry inh: 13µM*; Shiga inhibitor: -7; Marburg entry inh: inconclusive; CHX counter: -2

Results for COc1ccc(CNC(=S)N/N=C/c2ccc(OC)c(OC)c2)cc1 ?
Lassa entry inh: inconclusive; Shiga inhibitor: 17; Marburg entry inh: 15%; CHX counter: 21*

What do the screens show for `Cc1cccc(COc2ccc(/C(O)=C3\C(=O)C(=O)N(CCN(C)C)[C@H]3c3ccncc3)cc2)c1`?
Marburg entry inh: 8%

How did CCC1(C)Cc2c(sc3nc(SC)[nH]c(=S)c23)CO1 (stereo not given) do in these assays?
Lassa entry inh: inconclusive; Shiga inhibitor: -5; Marburg entry inh: -3%[46.1 µM]; CHX counter: -2

What do the screens show for `N/C(=N\NC(=O)Nc1ccccc1)c1ccccn1`?
Lassa entry inh: -24%; Shiga inhibitor: 57*; Marburg entry inh: inconclusive; CHX counter: 45*

Results for CCCc1nnc(NC(=O)CCC(=O)Nc2ccc(Br)cc2)s1 ?
Shiga inhibitor: -3; CHX counter: 1

Results for Cc1cc(C)n(-c2ccc(NC(=O)C3CCCCN3C(=O)c3cc(C)oc3C)cc2)n1 (stereo not given) ?
Shiga inhibitor: -3; CHX counter: 2

What do the screens show for `CN(Cc1ccc(F)cc1)C(=O)c1cc(COc2ccc(-n3cncn3)cc2)on1`?
Lassa entry inh: inconclusive; Shiga inhibitor: -7; Marburg entry inh: -14%; CHX counter: 10

What do the screens show for `COc1ccc(C2=NNC(=Nc3cc(S(=O)(=O)N(C)C)ccc3C)SC2)c(OC)c1`?
Shiga inhibitor: 13; CHX counter: -2

What do the screens show for `CC1=NN(c2ccccc2)C(=O)/C1=C\C=C1/N(C)c2ccccc2C1(C)C`?
Lassa entry inh: inconclusive; Shiga inhibitor: 21; Marburg entry inh: 11µM*; CHX counter: 0

What do the screens show for `Nc1ncnc2c1ncn2[C@@H]1O[C@H](CNC(=O)[C@@H](N)Cc2ccc(C(F)(F)F)cc2)[C@@H](O)[C@H]1O`?
Marburg entry inh: 5%

How did O=C(N/N=C/C=C/c1ccccc1)c1cccnc1 do in these assays?
Lassa entry inh: inconclusive; Shiga inhibitor: 30*; Marburg entry inh: -12%[46.1 µM]; CHX counter: -1

Results for O=C(Nc1ccc(NC(=O)c2ccc3c(c2)OCCO3)cc1)c1ccccc1 ?
Lassa entry inh: inconclusive; Shiga inhibitor: 23; Marburg entry inh: inconclusive; CHX counter: 8

What do the screens show for `COc1ccc(C/C(C)=N/NC(=S)Nc2ccccc2)cc1`?
Lassa entry inh: 12%; Shiga inhibitor: 86*; Marburg entry inh: inconclusive; CHX counter: 42

What do the screens show for `CC1CCC(N(CCCN)Cc2ccco2)CC1C` (stereo not given)?
Lassa entry inh: 5%; Shiga inhibitor: -7; Marburg entry inh: inconclusive; CHX counter: -3

How did O=c1c2ccccc2nc(COc2ccccc2)n1/N=C/c1ccco1 do in these assays?
Lassa entry inh: inconclusive; Shiga inhibitor: 69*; Marburg entry inh: 32%; CHX counter: 35*

What do the screens show for `CC(C)(C)CC(=O)Nc1ccccc1N1CCN(c2ccc(F)cc2)CC1`?
Lassa entry inh: inconclusive; Marburg entry inh: 7.9µM*; CHX counter: 1

How did Cc1nn(-c2ccc(N3CCOCC3)nn2)c(C)c1CCC(=O)Nc1ccccc1 do in these assays?
Shiga inhibitor: 20; CHX counter: 26*

What do the screens show for `COc1ccc(-n2nc(N)c(C(N)=O)n2)cc1`?
Lassa entry inh: 21%; Shiga inhibitor: 39; Marburg entry inh: inconclusive; CHX counter: 33*

What do the screens show for `C/C(=N\NC(=O)c1ccccc1)c1ccc2c(c1)OCO2`?
Lassa entry inh: inconclusive; Shiga inhibitor: 96*; Marburg entry inh: -1%; CHX counter: 51*

How did O=C(NCc1cccs1)c1ccc(S(=O)(=O)N2CCCCC2)cc1 do in these assays?
Lassa entry inh: inconclusive; Shiga inhibitor: -4; Marburg entry inh: inconclusive; CHX counter: 9

Assay outcomes deposited in PubChem BioAssay by National Center for Advancing Translational Sciences (NCATS).
